For test [1], the target named is Lysosomal acid glucosylceramidase (Homo sapiens) (UniProt P04062). The experiment in a line: Glucocerebrosidase-p2 (AID 348; in the data active means potency below about 10 µM; further: potency means the concentration at half of the fitted maximal effect). To be noted: purified GBA, blue fluorogenic substrate, 40 min. In short, it runs like this: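 Normal human glucocerebrosidase (0.2 nM) with blue fluorogenic substrate (80 uM final) in citrate/phosphate pH 5.9 with 10mM sodium taurocholate, 0.01% tween-20; 40 min RT, NaOH/glycine stop; fluorescence Ex 365/Em 440; AC50 from a titration from 0.6 nM upwards.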
Sequence of Lysosomal acid glucosylceramidase (Homo sapiens) (P04062 whole entry, looked up): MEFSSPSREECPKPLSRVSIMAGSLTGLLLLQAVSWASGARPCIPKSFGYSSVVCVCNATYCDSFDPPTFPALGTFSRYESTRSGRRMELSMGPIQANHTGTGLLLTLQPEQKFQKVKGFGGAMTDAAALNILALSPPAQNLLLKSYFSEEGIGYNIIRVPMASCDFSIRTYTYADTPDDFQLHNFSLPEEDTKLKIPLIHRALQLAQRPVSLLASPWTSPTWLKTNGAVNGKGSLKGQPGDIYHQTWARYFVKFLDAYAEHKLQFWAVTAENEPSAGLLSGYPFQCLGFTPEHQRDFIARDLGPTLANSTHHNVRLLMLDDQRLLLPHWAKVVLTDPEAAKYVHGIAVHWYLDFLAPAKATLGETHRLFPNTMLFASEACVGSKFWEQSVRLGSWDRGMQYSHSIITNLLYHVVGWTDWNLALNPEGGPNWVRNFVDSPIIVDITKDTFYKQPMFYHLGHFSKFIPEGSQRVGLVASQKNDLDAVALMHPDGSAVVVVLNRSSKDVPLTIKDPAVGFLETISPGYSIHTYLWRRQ

Test [2] is described as follows: AP1 Signaling Pathway (AID 357).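 Further: ME-180 reporter cells stimulated with EGF at its EC50 level; on the % scale 0 is the no-effect control and ±100 the full control effect.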 As to conditions: ME-180 AP-1-bla reporter, EGF-induced, beta-lactamase ratio, 5 h; at 7.69 µM (top of the series) unless noted. The method, boiled down: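 A ratiometric CCF4 readout (405 nm excitation; 460 and 530 nm emission) quantified AP-1-driven beta-lactamase in ME-180 cells after 5 h with compound and EC50 EGF; AC50 values were derived for activators and inhibitors.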

Test [3] has as its target Cytochrome P450 1A2 (Homo sapiens) (UniProt P05177). The experiment in a line: p450-cyp1a2 (AID 410; calls by dose curve; further: potency means the concentration at half of the fitted maximal effect;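 on activity change, negative = inhibition: -100% = full effect of reference inhibitor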). As to conditions: recombinant CYP1A2, luciferin-ME demethylation, luminescence; series mostly up to 11.4 µM. The method, boiled down: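 Read-out is luminescence from luciferin produced by CYP1A2 demethylation of Luciferin-ME (100uM, at Km). Detection reagent stopped the 60 min NADPH-dependent reaction; signals were normalized to 57 uM furafylline.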

Test [4] is described as follows: Stat Signaling Pathway (AID 446).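 Further: ME-180 cervical cancer cells given 40 pM IL-6 alongside compound; SIE-controlled beta-lactamase reporter measured as 460/530 nm FRET emission ratio; on the % scale 0 is the no-effect control and ±100 the full control effect.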 As to conditions: ME-180 (cervical carcinoma) SIE beta-lactamase reporter, IL-6 stimulated, 5 h; at 7.69 µM (top of the series) unless noted. In short, it runs like this:
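Compound effects on IL-6-induced STAT reporter activity were measured in ME-180 cells. After overnight culture, cells were co-treated with 40 pM IL-6 for 5 hrs before beta-lactamase substrate loading at room temperature.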

The target in test [5] is Glucocorticoid receptor (Homo sapiens) (UniProt P04150). The experiment in a line: GR-GFP Redistribution (AID 450;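 active means compounds whose dose series gives a full or clear partial fitted curve of increased nuclear translocation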; further: potency means the concentration at half of the fitted maximal effect). To be noted: U2OS GR-GFP nuclear translocation, laser cytometry, 2 h.
Sequence of Glucocorticoid receptor (Homo sapiens) (P04150 whole entry, looked up, the tested form may be a part): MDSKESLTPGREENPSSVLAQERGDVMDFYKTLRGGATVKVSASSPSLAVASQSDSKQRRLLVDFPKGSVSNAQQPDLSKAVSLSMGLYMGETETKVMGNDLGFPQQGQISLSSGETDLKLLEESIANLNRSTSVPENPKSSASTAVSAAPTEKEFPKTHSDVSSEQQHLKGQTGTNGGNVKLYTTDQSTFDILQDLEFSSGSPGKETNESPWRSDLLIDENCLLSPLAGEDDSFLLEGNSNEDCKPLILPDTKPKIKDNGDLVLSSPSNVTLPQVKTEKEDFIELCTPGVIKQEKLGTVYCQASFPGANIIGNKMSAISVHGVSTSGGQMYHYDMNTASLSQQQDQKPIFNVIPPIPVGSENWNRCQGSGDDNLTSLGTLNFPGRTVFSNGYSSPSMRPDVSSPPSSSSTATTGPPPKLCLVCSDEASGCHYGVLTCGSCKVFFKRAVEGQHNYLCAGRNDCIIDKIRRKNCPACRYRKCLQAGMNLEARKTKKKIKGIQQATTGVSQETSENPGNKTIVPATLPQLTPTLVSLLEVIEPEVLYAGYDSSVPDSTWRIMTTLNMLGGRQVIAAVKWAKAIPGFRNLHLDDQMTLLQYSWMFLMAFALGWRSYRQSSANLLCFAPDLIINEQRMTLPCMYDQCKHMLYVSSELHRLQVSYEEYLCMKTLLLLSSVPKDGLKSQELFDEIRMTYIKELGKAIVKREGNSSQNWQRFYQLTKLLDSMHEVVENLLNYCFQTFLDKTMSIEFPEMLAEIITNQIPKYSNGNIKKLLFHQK
For test [6] the target is unchanged. The experiment in a line: GR-EFC Redistribution (AID 451; calls by dose curve; further: potency means the concentration at half of the fitted maximal effect). To be noted: CHO-K1 GR-EFC translocation, beta-gal luminescence, 2 h. The method, boiled down: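 Translocation of GR-ED fusion to nuclear EA restores b-gal, read by luminescence after 1 h room-temperature detection. Engineered CHO-K1 biosensor cells, 1,000/well, exposed 2 h at 37 C to titrations up to 46 uM final.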

For test [7], the target named is Mitogen-activated protein kinase 10 (Mus musculus) (UniProt Q61831). The experiment in a line: JNK3 AlphaScreen Assay (AID 530).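 Further: kinase came from lysate of stimulated human HepG2 cells; signal reports phosphorylation of biotinylated GST-cJun 1-79 at Ser73 with 10 µM ATP; on the % scale 0 is the no-effect control and ±100 the full control effect.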 As to conditions: JNK3 lysate, c-Jun phosphorylation; series mostly up to 11.4 µM. In short, it runs like this: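 Kinase buffer: 20 mM Tris-HCl pH 7.6, 10 mM MgCl2, 1 mM DTT, 0.1 mM Na3VO4, 0.01% Tween-20; ATP 10 uM. Substrate biotin-GST-cJun(1-79), enzyme from activated HepG2 lysates. Detection by Ser73 phospho-antibody AlphaScreen.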

Test [8] deals with 3',5'-cyclic-AMP phosphodiesterase 4B (Homo sapiens) (UniProt Q07343). The experiment in a line: qHTS Assay for Inhibitors of PDE-IV (AID 607; active means well fitted activation curve with a large enough effect in the main read-out, with a control signal flat, not every such curve was filed as active; further: % of control where 0% means no effect). As to conditions: HEK293 ACTOne CNG channel cells, membrane potential fluorescence; series mostly up to 22.9 µM. In short, it runs like this:
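ACTOne HEK293 cells carry a modified cAMP-gated CNG channel and express endogenous PDE4; plated 1000 cells/well, compounds up to 22.9 uM final. Membrane-potential dye fluorescence (ex 535/em 590) was read; parental cells received 10 uM forskolin + 100 uM RO 20-1724.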

The target in test [9] is Cytochrome P450 2C9 (Homo sapiens) (UniProt P11712). The experiment in a line: qHTS Assay for Inhibitors and Substrates of Cytochrome P450 2C9 (AID 883; active means well fitted inhibition curve with a large enough effect; further: potency means the concentration at half of the fitted maximal effect; nearly all actives have a fitted effect of over 60% in size). To be noted: recombinant CYP2C9, luciferin-H luminescence, 60 min; series mostly up to 11.4 µM. In short, it runs like this:
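Turnover of Luciferin-H (100uM, KM) by 10nM human CYP2C9 was measured over 60 min at 37C with NADPH regeneration; inhibitors and some substrates reduce luminescence. Data normalized to sulphaphenazole 57uM.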

A number with no mark means an inactive call. Inconclusive results are not listed. The source made the active and inactive calls. Unless noted, the call rests on the fitted dose curve; in most records, active means well fitted curve in either direction with a large enough effect (not every such curve was filed as active); inconclusive means small, poorly fitted or top-dose-only effect, or another doubt; inactive means flat fitted curve, though single readings scatter. Where only a bound is given, the exact number is not on record here.

Sequence of Cytochrome P450 1A2 (Homo sapiens) (P05177 whole entry, looked up): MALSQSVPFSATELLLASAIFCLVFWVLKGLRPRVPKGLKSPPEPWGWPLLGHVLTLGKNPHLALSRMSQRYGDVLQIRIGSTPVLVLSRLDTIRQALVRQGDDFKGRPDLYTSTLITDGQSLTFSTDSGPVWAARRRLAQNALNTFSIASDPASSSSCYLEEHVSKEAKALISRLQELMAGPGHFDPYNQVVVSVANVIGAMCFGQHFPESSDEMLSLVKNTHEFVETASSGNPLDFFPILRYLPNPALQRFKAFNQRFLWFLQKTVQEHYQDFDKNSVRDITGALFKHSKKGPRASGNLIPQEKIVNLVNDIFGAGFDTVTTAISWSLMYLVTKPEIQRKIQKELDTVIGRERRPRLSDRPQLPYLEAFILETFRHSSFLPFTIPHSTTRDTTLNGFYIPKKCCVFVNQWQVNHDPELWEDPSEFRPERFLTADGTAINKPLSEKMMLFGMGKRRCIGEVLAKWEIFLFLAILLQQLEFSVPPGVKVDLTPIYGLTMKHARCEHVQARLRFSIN
Sequence of 3',5'-cyclic-AMP phosphodiesterase 4B (Homo sapiens) (Q07343 whole entry, looked up): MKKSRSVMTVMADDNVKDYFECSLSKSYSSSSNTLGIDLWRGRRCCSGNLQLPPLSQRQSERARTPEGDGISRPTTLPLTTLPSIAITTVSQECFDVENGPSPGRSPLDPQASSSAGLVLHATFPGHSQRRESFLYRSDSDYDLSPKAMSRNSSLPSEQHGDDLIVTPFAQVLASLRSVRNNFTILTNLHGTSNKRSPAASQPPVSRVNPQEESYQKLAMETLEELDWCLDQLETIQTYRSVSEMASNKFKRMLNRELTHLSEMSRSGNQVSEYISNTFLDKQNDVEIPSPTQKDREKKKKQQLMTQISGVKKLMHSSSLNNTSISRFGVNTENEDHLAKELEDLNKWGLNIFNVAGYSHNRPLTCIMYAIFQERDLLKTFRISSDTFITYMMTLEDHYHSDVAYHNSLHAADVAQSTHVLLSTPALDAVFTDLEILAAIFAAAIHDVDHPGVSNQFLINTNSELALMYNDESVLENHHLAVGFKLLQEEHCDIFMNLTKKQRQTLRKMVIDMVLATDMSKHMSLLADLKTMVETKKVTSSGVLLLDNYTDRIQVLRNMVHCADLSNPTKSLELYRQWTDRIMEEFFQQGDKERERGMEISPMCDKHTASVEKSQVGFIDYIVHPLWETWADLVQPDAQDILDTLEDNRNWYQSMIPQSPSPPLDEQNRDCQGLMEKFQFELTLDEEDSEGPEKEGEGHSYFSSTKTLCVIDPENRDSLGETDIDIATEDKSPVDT
Sequence of Cytochrome P450 2C9 (Homo sapiens) (P11712 whole entry, looked up): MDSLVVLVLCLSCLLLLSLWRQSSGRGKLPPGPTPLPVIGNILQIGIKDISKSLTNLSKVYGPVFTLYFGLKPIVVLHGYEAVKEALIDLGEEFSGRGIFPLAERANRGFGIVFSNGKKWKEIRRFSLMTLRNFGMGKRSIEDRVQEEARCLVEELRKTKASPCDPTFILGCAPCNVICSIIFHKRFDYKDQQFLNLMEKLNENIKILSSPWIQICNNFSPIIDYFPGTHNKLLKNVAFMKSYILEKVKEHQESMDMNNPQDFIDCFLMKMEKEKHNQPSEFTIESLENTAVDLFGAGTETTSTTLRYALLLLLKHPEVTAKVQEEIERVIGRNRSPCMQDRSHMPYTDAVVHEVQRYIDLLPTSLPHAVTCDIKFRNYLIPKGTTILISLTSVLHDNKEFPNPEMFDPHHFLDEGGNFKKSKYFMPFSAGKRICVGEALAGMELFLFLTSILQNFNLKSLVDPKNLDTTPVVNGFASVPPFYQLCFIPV

For the compound `N/N=C1/CC(=O)NC(=O)N1`, the Potency in test [1] is more than 11.4 µM; in [3], 0.631 µM (active); in test [5], more than 46 µM; in test [6], more than 9.22 µM. Further, the activity change, negative = inhibition in test [2] was 2.16%. Moreover, in [4], the activity, negative = inhibition was -13%. For the same compound, the Potency result in test [7] and in [8] was “inactive” in each case.
As to `O[C@@H](c1cc(C(F)(F)F)nc2c(Cl)cc(Cl)cc12)[C@@H]1CCCCN1`, the Potency is more than 11.4 µM in test [1], 3.98 µM (active) in test [3], more than 46 µM in test [5] and more than 9.22 µM in [6]. Moreover, the activity change, negative = inhibition in test [2] was 14.2%. Moreover, in [4], the activity, negative = inhibition was -0.0324%. In addition, the Potency entry in test [7] and in [8] was “inactive” throughout.
Turning to `O=C(O)/C=C\C(=O)Nc1cccc2c1-c1ccccc1C2=O`, the Potency is more than 11.4 µM in [1], 2.51 µM (active) in test [3], more than 46 µM in test [5] and more than 9.22 µM in [6]. Moreover, the activity change, negative = inhibition in test [2] is -2.3%. For the same compound, the activity, negative = inhibition in [4] is -4.51%. The Potency result in test [7] and in test [8] was “inactive” in each case.
Consider `O=C1C=CC(=Nc2cccc3c(N=C4C=CC(=O)O4)cccc23)O1`, for which the Potency is more than 11.4 µM in test [1], more than 46 µM in test [5] and more than 9.22 µM in [6]. Further, the activity change, negative = inhibition in test [2] was 5.25%. The Potency result in test [3], in [7] and in [8] was “inactive” in each case. Besides, in test [4], the activity, negative = inhibition was -22.4%.
As to `N=C1CCC[C@@H]1C(=S)SCCC(N)=O`, the Potency in test [1] is more than 11.4 µM; in [3], 3.16 µM (active); in test [5], more than 46 µM; in test [6] it was more than 9.22 µM. In addition, the activity change, negative = inhibition in [2] is -7.71%. Further, the activity, negative = inhibition in test [4] is -12.4%. Moreover, the Potency result in [7] and in test [8] was “inactive” in each case.
As for `COc1ccc(Cc2ccccc2C(=O)O)c2ccccc12`, the Potency in test [1] is more than 11.4 µM; in test [5] it was more than 46 µM; in test [6], more than 9.22 µM; in [9], 3.98 µM (active). Moreover, the activity change, negative = inhibition was -1.93% in test [2] and 2.8% [at 2.29 µM] in test [3]. In addition, in [4], the activity, negative = inhibition is -28.9%. In addition, the Potency entry in test [7] and in test [8] was “inactive” throughout.
In the case of `O=C(O)/C=C\C(=O)N1Cc2cc3ccccc3nc2C1`, the results for the Potency in test [1], in [5] and in test [6] were more than 11.4 µM, more than 46 µM and more than 9.22 µM, respectively. In addition, the activity change, negative = inhibition in [2] is 6.48%. For the same compound, the Potency entry in test [3], in [7] and in test [8] was “inactive” throughout. For the same compound, in [4], the activity, negative = inhibition was 12.1%.
For the compound `CCN(CC)CC[n+]1ccc2c(C)c3[nH]c4ccccc4c3c(C)c2c1`, the Potency was more than 11.4 µM in [1], 2.51 µM (active) in test [3], more than 46 µM in test [5] and more than 9.22 µM in test [6]. In [2], the activity change, negative = inhibition is -22.3%. Also, the activity, negative = inhibition in [4] was 29.6%. For the same compound, the Potency entry in [7] and in test [8] was “inactive” throughout.
On to `N[C@@H](Cc1cccnn1)C(=O)O`, for which the Potency in [1] is more than 11.4 µM; in [3], 3.16 µM (active); in [5], more than 46 µM; in test [6] it was more than 9.22 µM. Besides, the activity change, negative = inhibition in [2] is 2.23%. In addition, the activity, negative = inhibition in [4] is 2.86%. For the same compound, the Potency entry in test [7] and in [8] was “inactive” each time.
